Measurements taken from PubChem BioAssay (NCATS).
Results filed as inconclusive are left out. A call without a number means that no potency is given here. Activity calls are given as the source filed them. Calls come from the whole dose curve; as a rule, active = well fitted inhibition curve with a large enough effect; inconclusive = small, poorly fitted or top-dose-only effect; inactive = flat fitted curve, though single readings scatter.

These molecules were tested against Phospholipid hydroperoxide glutathione peroxidase GPX4 (Homo sapiens) (UniProt P36969) (assay: Primary qHTS Assay for Inhibitors of Recombinant Selenoprotein Glutathione Peroxidase 4 (GPX4) (AID 1845192; note: nearly all actives have a fitted effect of over 65% in size)). Conditions: recombinant GPX4, GR-coupled NADPH fluorescence, 15 min; series mostly up to 50 µM.
Sequence of Phospholipid hydroperoxide glutathione peroxidase GPX4 (Homo sapiens) (P36969 whole entry, looked up): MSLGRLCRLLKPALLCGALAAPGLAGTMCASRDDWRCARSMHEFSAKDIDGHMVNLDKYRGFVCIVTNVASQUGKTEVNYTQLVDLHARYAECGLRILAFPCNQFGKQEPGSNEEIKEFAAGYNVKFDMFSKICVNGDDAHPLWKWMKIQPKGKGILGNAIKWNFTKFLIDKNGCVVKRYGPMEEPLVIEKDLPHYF
Summary of the method: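 qHTS, GR-coupled: GPX4 200 nM + cpd 30 min RT → GSH 1 mM, NADPH 0.5 mM, GR 100 nM → CHP 0.5 mM start; fluor 340/450 at t0 and t15 min; no-enzyme wells as control.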
`C=C[C@]1(C)C[C@@H](OC(=O)CSCCN(CC)CC)[C@]2(C)[C@H](C)CC[C@]3(CCC(=O)[C@H]32)[C@@H](C)[C@@H]1O` was tested, and the Potency was “inactive”.
For `CS(=O)(=O)c1ccc([C@@H](O)[C@@H](COC(=O)CN)NC(=O)C(Cl)Cl)cc1`, the Potency was “inactive”.
`CC1(O)CCC(C(C)(C)O)CC1` (stereo not drawn) was tested, and the Potency was “inactive”.
In the case of `CO[C@H]1O[C@@H]2O[C@@]3(C)CC[C@H]4[C@H](C)CC[C@@H]([C@H]1C)[C@@]24OO3`, the Potency is reported as “inactive”.
For `CCOC(=O)c1c[nH]c2cc(OCC(C)C)c(OCC(C)C)cc2c1=O`, the Potency was “inactive”.
With `O=[N+]([O-])c1c(Cl)cccc1-c1c[nH]cc1Cl` the Potency was “inactive”.
With `CC(CC=O)CCCC(C)(C)O` (stereo not drawn) the Potency was “inactive”.
With `CCCCCCCCCCCCCC(=O)OCC(COP(=O)([O-])OCC[N+](C)(C)C)OC(=O)CCCCCCCCCCCCC` (stereo not drawn) the Potency was “inactive”.
In the case of `CN1CCN(C(c2ccccc2)c2ccc(Cl)cc2)CC1` (stereo not drawn), the Potency is reported as “inactive”.
For `CC(C)c1nc(N(C)S(C)(=O)=O)nc(-c2ccc(F)cc2)c1/C=C/C(O)CC(O)CC(=O)O` (stereo not drawn), the Potency was “inactive”.
For `CCC(O)c1ccccc1` (stereo not drawn), the Potency was “inactive”.
For `CCCOc1cc(N)ccc1C(=O)OCCN(CC)CC`, the Potency was “inactive”.
`CCCCC[C@H](O)/C=C/[C@@H]1[C@H]2C/C(=C/CCCC(=O)O)O[C@H]2C[C@H]1O` was tested, and the Potency was “inactive”.
